# Tests used:
# Experiment in all cases: DAPPL (digital affinity profiling via proximity ligation, sequencing); 10 mM Tris-HCl pH 7.5, 50 mM NaCl, 1 mM DTT, 4% glycerol, room temperature, 30 min; GST-TFs on glutathione beads, 16-mer random dsDNA library, 0.1% formaldehyde crosslink after washing; high values mean tight binding
# FLI1 = molecular target: T1, FLI1 (Homo sapiens, UniProt Q01543 1-452); settings: protein: recombinant; tags: N-terminal GST; dsDNA, one strand shown
# T1 sequence: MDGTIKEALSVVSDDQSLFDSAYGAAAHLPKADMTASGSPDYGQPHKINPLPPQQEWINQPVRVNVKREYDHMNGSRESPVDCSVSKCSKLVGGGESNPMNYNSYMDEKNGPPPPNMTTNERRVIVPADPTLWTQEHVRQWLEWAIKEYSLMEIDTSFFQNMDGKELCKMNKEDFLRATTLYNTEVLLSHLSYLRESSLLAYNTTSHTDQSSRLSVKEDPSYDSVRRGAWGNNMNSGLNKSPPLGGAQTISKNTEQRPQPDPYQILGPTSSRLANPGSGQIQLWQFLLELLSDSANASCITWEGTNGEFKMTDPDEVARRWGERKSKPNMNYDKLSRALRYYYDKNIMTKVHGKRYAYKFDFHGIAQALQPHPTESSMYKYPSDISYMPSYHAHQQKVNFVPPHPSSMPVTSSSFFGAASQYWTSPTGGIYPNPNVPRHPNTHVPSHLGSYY
# Method in brief: (§1)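 A tag-only sample was pooled with DNA-barcoded human transcription factors that had been expressed in yeast as GST fusions and captured on glutathione beads. The pools were incubated for 30 min at room temperature with 200 nmole of a random double-stranded 16-mer DNA library in Tris/NaCl/DTT/glycerol buffer, then washed, crosslinked with 0.1% formaldehyde, proximity-ligated (BsaI/T4 ligase, 1 h, 37 °C), PCR-amplified and sequenced on an Illumina NextSeq500. Binding signal is each hexamer's read frequency for a factor divided by its frequency for the tag-only sample.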
# ELK1 = molecular target: T2, ELK1 (Homo sapiens, UniProt P19419 1-428); settings: protein: recombinant; tags: N-terminal GST; dsDNA, one strand shown
# T2 sequence: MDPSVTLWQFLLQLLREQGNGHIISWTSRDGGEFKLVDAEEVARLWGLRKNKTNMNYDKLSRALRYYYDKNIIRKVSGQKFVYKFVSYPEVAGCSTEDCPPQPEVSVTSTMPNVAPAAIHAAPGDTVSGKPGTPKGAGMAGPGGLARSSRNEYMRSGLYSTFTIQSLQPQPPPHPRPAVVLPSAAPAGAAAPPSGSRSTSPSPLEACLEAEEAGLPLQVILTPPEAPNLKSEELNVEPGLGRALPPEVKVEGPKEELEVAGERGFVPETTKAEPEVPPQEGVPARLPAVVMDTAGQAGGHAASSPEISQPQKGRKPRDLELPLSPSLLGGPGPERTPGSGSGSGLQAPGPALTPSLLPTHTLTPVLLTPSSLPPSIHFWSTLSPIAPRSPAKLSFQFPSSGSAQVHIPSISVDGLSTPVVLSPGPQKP
# Method in brief: as §1
# GABPA = molecular target: T3, GABPA (Homo sapiens, UniProt Q06546 1-454); settings: protein: recombinant; tags: N-terminal GST; dsDNA, one strand shown
# T3 sequence: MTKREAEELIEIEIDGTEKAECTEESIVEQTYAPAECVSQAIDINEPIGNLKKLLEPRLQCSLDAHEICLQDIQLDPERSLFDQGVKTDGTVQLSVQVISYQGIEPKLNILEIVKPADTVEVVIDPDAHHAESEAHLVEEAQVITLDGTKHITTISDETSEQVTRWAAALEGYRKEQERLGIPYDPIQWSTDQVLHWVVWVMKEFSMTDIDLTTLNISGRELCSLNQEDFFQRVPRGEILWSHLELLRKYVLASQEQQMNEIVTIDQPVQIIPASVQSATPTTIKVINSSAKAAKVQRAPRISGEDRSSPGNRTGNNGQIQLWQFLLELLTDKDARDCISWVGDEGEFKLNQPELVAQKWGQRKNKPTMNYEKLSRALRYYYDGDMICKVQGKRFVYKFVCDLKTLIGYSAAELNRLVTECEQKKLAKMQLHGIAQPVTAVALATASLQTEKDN
# Method in brief: as §1
# ERG = molecular target: T4, ERG (Homo sapiens, UniProt P11308 1-479); settings: protein: recombinant; tags: N-terminal GST; dsDNA, one strand shown
# T4 sequence: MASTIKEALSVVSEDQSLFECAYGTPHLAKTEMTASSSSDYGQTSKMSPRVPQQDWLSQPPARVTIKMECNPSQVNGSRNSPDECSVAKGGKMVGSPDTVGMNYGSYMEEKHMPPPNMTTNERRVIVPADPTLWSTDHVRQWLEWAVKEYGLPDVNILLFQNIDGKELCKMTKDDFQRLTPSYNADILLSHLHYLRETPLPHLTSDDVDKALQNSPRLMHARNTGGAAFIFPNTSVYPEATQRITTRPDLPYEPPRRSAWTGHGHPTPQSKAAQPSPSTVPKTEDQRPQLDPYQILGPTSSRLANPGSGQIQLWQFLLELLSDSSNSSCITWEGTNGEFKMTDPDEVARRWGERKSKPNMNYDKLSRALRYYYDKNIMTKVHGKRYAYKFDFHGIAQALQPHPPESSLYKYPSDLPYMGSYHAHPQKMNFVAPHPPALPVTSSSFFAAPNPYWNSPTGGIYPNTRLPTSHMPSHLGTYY
# Method in brief: as §1
# ELF1 = ELF1 (Homo sapiens, UniProt P32519 1-619); settings: protein: recombinant; tags: N-terminal GST; dsDNA, one strand shown
# Method in brief: as §1
# EHF = molecular target: T5, EHF (Homo sapiens, UniProt Q9NZC4 1-300); settings: protein: recombinant; tags: N-terminal GST; dsDNA, one strand shown
# T5 sequence: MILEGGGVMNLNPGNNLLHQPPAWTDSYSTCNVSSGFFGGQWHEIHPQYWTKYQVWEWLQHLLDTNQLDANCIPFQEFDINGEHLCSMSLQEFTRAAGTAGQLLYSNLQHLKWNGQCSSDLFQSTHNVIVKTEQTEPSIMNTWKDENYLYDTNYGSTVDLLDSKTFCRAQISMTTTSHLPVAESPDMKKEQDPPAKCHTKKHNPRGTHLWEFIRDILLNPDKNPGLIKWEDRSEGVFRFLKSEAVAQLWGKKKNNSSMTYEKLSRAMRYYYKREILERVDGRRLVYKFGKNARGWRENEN
# Method in brief: as §1
# SPI1 = SPI1 (Homo sapiens, UniProt P17947 1-270); settings: protein: recombinant; tags: N-terminal GST; dsDNA, one strand shown
# Method in brief: as §1
# SPIB = SPIB (Homo sapiens, UniProt Q01892 1-262); settings: protein: recombinant; tags: N-terminal GST; dsDNA, one strand shown
# Method in brief: as §1
# ELK3 = molecular target: T6, ELK3 (Homo sapiens, UniProt P41970 1-407); settings: protein: recombinant; tags: N-terminal GST; dsDNA, one strand shown
# T6 sequence: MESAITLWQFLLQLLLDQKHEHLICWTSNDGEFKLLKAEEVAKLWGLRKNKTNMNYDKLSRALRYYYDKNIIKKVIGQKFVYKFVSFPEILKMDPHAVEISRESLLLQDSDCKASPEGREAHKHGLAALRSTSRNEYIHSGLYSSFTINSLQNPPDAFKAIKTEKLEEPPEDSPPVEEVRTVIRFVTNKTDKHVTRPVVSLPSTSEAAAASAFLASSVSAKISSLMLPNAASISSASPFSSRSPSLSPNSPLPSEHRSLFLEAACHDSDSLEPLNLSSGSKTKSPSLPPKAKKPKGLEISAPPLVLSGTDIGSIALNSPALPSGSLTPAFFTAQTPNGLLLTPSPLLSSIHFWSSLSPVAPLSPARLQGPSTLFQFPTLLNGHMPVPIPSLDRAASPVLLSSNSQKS
# Method in brief: as §1
# FEV = molecular target: T7, FEV (Homo sapiens, UniProt Q99581 1-238); settings: protein: recombinant; tags: N-terminal GST; dsDNA, one strand shown
# T7 sequence: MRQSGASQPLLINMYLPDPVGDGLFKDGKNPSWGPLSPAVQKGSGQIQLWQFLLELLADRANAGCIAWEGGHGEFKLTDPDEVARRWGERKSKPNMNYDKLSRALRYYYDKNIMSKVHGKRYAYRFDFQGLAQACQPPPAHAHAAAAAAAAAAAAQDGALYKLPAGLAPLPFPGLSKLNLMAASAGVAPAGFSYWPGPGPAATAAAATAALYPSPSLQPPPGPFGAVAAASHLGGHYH
# Method in brief: as §1
# ETV5 = ETV5 (Homo sapiens, UniProt P41161 1-510); settings: protein: recombinant; tags: N-terminal GST; dsDNA, one strand shown
# Method in brief: as §1
# HSF1 = HSF1 (Homo sapiens, UniProt Q00613 1-529); settings: protein: recombinant; tags: N-terminal GST; chain copies: 3; dsDNA, one strand shown
# Method in brief: as §1
# SPIC = molecular target: T8, SPIC (Homo sapiens, UniProt Q8N5J4 1-248); settings: protein: recombinant; tags: N-terminal GST; dsDNA, one strand shown
# T8 sequence: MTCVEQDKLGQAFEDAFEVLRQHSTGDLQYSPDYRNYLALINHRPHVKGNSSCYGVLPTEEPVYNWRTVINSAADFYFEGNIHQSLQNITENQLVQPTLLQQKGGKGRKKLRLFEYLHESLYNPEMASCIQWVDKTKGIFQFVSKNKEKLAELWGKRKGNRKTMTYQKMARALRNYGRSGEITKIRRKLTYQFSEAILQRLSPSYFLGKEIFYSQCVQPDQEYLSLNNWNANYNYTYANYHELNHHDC
# Method in brief: as §1
# ELF4 = ELF4 (Homo sapiens, UniProt Q99607 1-663); settings: protein: recombinant; tags: N-terminal GST; dsDNA, one strand shown
# Method in brief: as §1
# ELK4 = molecular target: T9, ELK4 (Homo sapiens, UniProt P28324-2 1-405); settings: protein: recombinant; tags: N-terminal GST; dsDNA, one strand shown
# T9 sequence: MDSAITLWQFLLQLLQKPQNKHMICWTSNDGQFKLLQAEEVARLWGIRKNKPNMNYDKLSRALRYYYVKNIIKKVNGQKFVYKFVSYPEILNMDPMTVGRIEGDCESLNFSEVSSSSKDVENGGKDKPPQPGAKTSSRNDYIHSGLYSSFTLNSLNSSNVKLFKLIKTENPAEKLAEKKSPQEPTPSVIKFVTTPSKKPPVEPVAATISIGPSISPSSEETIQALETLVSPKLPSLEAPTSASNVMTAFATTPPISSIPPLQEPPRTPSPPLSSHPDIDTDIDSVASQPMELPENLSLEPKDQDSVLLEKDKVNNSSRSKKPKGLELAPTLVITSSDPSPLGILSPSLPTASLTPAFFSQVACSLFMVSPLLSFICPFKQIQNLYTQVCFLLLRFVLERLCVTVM
# Method in brief: as §1
# ETV2 = molecular target: T10, ETV2 (Homo sapiens, UniProt O00321 1-342); settings: protein: recombinant; tags: N-terminal GST; dsDNA, one strand shown
# T10 sequence: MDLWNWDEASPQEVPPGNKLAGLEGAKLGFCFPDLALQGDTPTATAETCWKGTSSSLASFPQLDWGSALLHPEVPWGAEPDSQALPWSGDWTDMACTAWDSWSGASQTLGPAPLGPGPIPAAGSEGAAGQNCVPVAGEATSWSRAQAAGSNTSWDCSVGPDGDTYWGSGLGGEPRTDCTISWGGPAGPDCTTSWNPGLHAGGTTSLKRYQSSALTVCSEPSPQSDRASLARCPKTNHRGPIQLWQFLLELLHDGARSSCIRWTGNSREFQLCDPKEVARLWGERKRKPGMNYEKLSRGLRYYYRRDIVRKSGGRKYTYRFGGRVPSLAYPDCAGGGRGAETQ
# Method in brief: as §1
# ELF3 = molecular target: T11, ELF3 (Homo sapiens, UniProt P78545 1-371); settings: protein: recombinant; tags: N-terminal GST; dsDNA, one strand shown
# T11 sequence: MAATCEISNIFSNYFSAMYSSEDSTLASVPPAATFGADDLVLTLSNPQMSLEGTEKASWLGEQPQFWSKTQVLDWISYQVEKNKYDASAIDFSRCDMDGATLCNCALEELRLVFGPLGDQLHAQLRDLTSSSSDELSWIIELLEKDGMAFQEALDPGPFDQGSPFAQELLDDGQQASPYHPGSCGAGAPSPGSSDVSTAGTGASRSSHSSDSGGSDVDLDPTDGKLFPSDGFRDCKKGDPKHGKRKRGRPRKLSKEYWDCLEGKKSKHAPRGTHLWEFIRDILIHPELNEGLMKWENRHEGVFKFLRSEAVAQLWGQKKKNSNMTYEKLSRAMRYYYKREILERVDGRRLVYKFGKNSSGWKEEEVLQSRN
# Method in brief: as §1
# CRX = CRX (Homo sapiens, UniProt O43186 1-299); settings: protein: recombinant; tags: N-terminal GST; dsDNA, one strand shown
# Method in brief: as §1
# ETV1 = ETV1 (Homo sapiens, UniProt P50549 1-477); settings: protein: recombinant; tags: N-terminal GST; dsDNA, one strand shown
# Method in brief: as §1
# ETV1, sequence (P50549 whole entry): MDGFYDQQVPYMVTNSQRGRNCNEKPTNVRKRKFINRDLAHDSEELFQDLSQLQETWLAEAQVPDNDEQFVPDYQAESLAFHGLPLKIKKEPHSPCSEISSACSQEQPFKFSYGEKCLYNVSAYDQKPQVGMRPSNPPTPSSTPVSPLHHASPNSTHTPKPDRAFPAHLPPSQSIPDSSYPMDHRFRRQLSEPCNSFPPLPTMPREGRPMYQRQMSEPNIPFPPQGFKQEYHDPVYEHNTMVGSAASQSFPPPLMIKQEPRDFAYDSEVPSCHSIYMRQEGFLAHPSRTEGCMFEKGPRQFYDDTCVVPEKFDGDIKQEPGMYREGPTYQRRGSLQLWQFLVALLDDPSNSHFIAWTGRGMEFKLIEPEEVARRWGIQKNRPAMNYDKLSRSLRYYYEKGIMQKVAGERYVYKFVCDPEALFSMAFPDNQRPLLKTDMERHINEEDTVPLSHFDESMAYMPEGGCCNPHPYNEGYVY
# ELF1, sequence (P32519 whole entry): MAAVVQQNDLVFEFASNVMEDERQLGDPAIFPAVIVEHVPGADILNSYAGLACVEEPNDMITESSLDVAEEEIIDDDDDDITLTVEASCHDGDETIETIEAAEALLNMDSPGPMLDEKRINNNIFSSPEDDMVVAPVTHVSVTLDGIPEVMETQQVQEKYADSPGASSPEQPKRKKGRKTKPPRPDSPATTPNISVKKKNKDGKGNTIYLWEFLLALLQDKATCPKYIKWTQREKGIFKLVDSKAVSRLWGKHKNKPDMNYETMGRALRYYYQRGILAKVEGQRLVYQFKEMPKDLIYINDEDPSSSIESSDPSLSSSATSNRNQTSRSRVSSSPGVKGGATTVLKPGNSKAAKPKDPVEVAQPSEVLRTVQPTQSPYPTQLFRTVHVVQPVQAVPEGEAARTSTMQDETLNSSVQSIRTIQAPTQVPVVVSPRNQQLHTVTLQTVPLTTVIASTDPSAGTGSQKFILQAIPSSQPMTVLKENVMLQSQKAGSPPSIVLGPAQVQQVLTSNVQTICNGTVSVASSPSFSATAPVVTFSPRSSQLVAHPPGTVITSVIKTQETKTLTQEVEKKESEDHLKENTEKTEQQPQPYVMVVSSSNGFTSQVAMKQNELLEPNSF
# SPIB, sequence (Q01892 whole entry): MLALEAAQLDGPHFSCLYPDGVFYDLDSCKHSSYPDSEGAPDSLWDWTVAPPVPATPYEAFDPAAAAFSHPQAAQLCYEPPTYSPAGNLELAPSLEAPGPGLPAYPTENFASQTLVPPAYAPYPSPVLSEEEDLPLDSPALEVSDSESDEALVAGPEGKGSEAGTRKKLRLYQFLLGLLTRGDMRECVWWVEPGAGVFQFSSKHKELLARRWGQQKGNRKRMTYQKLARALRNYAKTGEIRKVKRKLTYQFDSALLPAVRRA
# ETV5, sequence (P41161 whole entry): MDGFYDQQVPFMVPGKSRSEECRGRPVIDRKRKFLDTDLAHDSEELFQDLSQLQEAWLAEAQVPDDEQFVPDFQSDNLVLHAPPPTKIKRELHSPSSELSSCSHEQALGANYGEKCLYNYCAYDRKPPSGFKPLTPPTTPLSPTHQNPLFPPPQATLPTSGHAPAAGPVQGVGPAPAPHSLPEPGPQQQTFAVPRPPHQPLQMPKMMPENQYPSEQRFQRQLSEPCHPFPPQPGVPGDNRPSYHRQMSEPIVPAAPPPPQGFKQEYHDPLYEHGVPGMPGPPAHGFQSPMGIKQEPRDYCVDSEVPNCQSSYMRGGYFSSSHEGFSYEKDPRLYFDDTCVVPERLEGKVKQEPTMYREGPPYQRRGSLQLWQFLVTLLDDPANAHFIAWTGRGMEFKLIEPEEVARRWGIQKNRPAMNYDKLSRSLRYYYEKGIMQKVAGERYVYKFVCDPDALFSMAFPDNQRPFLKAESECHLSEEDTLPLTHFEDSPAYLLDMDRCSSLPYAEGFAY
# ELF4, sequence (Q99607 whole entry): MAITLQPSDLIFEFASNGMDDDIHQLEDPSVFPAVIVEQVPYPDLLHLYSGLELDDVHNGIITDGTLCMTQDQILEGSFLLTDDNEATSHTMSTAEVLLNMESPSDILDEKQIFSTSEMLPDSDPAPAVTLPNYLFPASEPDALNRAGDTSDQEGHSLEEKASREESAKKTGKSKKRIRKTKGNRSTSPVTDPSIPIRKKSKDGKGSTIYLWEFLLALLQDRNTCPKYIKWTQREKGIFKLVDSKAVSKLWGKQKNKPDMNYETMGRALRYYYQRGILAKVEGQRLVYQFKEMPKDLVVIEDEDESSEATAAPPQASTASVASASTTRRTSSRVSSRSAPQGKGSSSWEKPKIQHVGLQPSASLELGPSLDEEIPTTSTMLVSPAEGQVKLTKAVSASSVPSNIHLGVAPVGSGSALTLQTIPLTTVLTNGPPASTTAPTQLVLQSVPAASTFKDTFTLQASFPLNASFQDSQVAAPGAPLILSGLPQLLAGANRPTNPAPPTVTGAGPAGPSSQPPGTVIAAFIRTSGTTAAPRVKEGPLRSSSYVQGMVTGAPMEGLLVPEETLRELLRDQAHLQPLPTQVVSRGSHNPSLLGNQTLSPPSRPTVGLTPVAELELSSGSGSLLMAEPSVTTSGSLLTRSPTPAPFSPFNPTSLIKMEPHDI
# HSF1, sequence (Q00613 whole entry): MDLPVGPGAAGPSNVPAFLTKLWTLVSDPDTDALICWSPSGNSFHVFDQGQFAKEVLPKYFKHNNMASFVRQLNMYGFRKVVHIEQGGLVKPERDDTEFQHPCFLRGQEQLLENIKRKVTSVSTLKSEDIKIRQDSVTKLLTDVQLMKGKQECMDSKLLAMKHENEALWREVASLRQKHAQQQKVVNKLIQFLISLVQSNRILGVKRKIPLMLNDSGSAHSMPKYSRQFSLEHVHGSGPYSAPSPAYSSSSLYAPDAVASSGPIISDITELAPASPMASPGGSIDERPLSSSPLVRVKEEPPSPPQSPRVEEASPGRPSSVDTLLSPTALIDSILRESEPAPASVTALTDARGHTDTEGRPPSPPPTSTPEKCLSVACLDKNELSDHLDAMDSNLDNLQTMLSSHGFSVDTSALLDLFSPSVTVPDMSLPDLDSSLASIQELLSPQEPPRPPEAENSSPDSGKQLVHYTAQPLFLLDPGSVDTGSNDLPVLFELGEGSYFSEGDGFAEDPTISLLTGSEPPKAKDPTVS
# CRX, sequence (O43186 whole entry): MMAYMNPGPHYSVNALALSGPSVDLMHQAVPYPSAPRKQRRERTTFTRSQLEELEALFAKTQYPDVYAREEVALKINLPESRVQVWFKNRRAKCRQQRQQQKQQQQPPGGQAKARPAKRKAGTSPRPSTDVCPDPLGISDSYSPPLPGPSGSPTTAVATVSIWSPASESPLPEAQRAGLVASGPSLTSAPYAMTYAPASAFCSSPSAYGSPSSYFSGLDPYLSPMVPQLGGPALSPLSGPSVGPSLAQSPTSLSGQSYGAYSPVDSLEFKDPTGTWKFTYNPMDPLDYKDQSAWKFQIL
sequence,measurement,setting,value
GTATTC,binding signal,FLI1,"1.33 fold enrichment (6-mer frequency, TF over GST control)"
same,binding signal,ELK1,"1.17 fold enrichment (6-mer frequency, TF over GST control)"
same,binding signal,GABPA,"1.26 fold enrichment (6-mer frequency, TF over GST control)"
same,binding signal,ERG,"1.19 fold enrichment (6-mer frequency, TF over GST control)"
same,binding signal,ELF1,"1.22 fold enrichment (6-mer frequency, TF over GST control)"
same,binding signal,EHF,"1.27 fold enrichment (6-mer frequency, TF over GST control)"
same,binding signal,SPI1,"1.31 fold enrichment (6-mer frequency, TF over GST control)"
same,binding signal,SPIB,"1.25 fold enrichment (6-mer frequency, TF over GST control)"
same,binding signal,ELK3,"1.3 fold enrichment (6-mer frequency, TF over GST control)"
same,binding signal,FEV,"1.18 fold enrichment (6-mer frequency, TF over GST control)"
same,binding signal,ETV5,"1.32 fold enrichment (6-mer frequency, TF over GST control)"
same,binding signal,HSF1,"1.31 fold enrichment (6-mer frequency, TF over GST control)"
same,binding signal,SPIC,"1.33 fold enrichment (6-mer frequency, TF over GST control)"
same,binding signal,ELF4,"1.27 fold enrichment (6-mer frequency, TF over GST control)"
same,binding signal,ELK4,"1.16 fold enrichment (6-mer frequency, TF over GST control)"
same,binding signal,ETV2,"1.27 fold enrichment (6-mer frequency, TF over GST control)"
same,binding signal,ELF3,"1.31 fold enrichment (6-mer frequency, TF over GST control)"
same,binding signal,CRX,"1.13 fold enrichment (6-mer frequency, TF over GST control)"
same,binding signal,ETV1,"1.22 fold enrichment (6-mer frequency, TF over GST control)"

# Reference: publication PMC7862700, “An all-to-all approach to the identification of sequence-specific readers for epigenetic DNA modifications on cytosine”
